Source: PubChem BioAssay (Tox21)
Values joined by “and” are separate entries in the source; they are usually repeats but may differ in a detail not shown here. Equal values may be shown once. Inconclusive results are not listed. Entries that show only a call come without a potency. Active and inactive are the calls of the source. Unless noted, calls follow the shape of the dose curve; as a rule, active = well fitted curve in the direction sought with a large enough effect in the repeat runs; inconclusive = weak or mixed curves; inactive = no such curve, though single readings can be large; an effect the other way counts as inactive or inconclusive.

Legend:
[1] = qHTS assay to identify aromatase inhibitors - cell viability counter screen (AID 743084); settings: MCF-7 aro ERE viability, CellTiter-Fluor, 24 h; series mostly up to 70.3 µM;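 also: cells stimulated with testosterone during compound exposure; nearly all actives have a fitted effect of over 55% in size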; also: potency is read from the fitted curve at half-maximal effect
[2] = qHTS assay to identify small molecule that activate the aryl hydrocarbon receptor (AhR) signaling pathway - cell viability counter screen (AID 743086); settings: HepG2-AhR-luc viability, CellTiter-Fluor, 24 h; series mostly up to 70.3 µM; also: nearly all actives have a fitted effect of over 45% in size; also: potency is read from the fitted curve at half-maximal effect
Outline: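 Cytotoxicity counter screen: CellTiter-Fluor signal (30 min, 37 C) in 4000 HepG2 cells/well carrying the DRE-luciferase reporter, following 24 h compound exposure at 37 C.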

[3] = biological target: Peroxisome proliferator-activated receptor gamma (Homo sapiens) (UniProt P37231); assay: qHTS assay to identify small molecule agonists of the peroxisome proliferator-activated receptor gamma (PPARg) signaling pathway (AID 743094; active = well fitted activation curve with a large enough effect in the signal ratio in the repeat runs, not every such curve was filed as active; the % refers to the signal ratio); settings: HEK293H PPARg-UAS-bla, beta-lactamase FRET ratio, 17 h; series mostly up to 57 µM
Outline: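 GeneBLAzer PPARg UAS-bla HEK293H cells were plated, rested 5 h, then exposed to compounds for 17 h at 37C. Beta-lactamase activity was read by LiveBLAzer B/G FRET substrate fluorescence after 1 h at room temperature.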

[4] = biological target: Peroxisome proliferator-activated receptor gamma (Homo sapiens) (UniProt P37231); assay: qHTS assay to identify small molecule antagonists of the peroxisome proliferator-activated receptor gamma (PPARg) signaling pathway (AID 743191; calls by dose curve; also: nearly all actives have a fitted effect of over 30% in size; also: potency is read from the fitted curve at half-maximal effect); settings: HEK293H PPARg-UAS-bla, beta-lactamase ratio, antagonist, 17 h; series mostly up to 62.6 µM
Outline: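 Beta-lactamase reporter under UAS control in HEK293H PPARg-bla cells; compound treatment 17 h at 37C. Read-out: fluorescence intensity after 1 h room-temperature incubation with LiveBLAzer B/G FRET substrate.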

[5] = qHTS assay for small molecule agonists of the antioxidant response element (ARE) signaling pathway (AID 743202; active = well fitted activation curve with a large enough effect in the signal ratio in the repeat runs, not every such curve was filed as active; the % refers to the signal ratio; also: potency is read from the fitted curve at half-maximal effect); settings: HepG2 ARE-bla reporter, beta-lactamase FRET, 16 h; series mostly up to 73.3 µM
Outline: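 An ARE-responsive beta-lactamase gene stably integrated in HepG2 cells serves as reporter. After 5 h plating and 16 h compound incubation at 37 C, fluorescence of the B/G FRET substrate was measured.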

[6] = qHTS assay for small molecule agonists of the antioxidant response element (ARE) signaling pathway - cell viability counter screen (AID 743203; calls by dose curve; also: nearly all actives have a fitted effect of over 55% in size; also: potency is read from the fitted curve at half-maximal effect); settings: ARE-bla HepG2 viability, CellTiter-Glo luminescence, 16 h; series mostly up to 73.3 µM
Outline: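 ARE-bla HepG2 cells were plated, rested 5 h at 37C/5% CO2, then exposed to compounds in DMSO for 16 h. Viability was read as CellTiter-Glo luminescence after 30 min at room temperature, in the same wells as the ARE screen.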

[7] = qHTS assay for small molecule activators of the heat shock response signaling pathway - cell viability counter screen (AID 743209); settings: HSE-bla HeLa viability, CellTiter-Glo luminescence, 5 h; series mostly up to 62.6 µM; also: nearly all actives have a fitted effect of over 50% in size
Outline: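 HSE-bla HeLa cells plated overnight, then exposed to Tox21 compounds (23 nL in DMSO) for 5 h at 37 C. After the bla reporter read, CellTiter-Glo was added in the same wells and luminescence read after 30 min at room temperature.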

[8] = qHTS assay for small molecule activators of the heat shock response signaling pathway (AID 743210; active = well fitted activation curve with a large enough effect in the signal ratio in the repeat runs, with a control signal flat, not every such curve was filed as active; the % refers to the signal ratio; also: potency is read from the fitted curve at half-maximal effect;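 as to activation: HeLa cells with beta-lactamase reporter driven by heat shock elements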); settings: HeLa HSE-bla reporter, beta-lactamase ratio, 5 h; series mostly up to 62.6 µM
Outline: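 In HSE-bla HeLa cells, 5 h compound incubation (37 C) precedes addition of LiveBLAzer B/G substrate; after 2.5 h at room temperature, fluorescence intensity indicates reporter induction.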

[9] = qHTS assay to identify small molecule antagonists of the peroxisome proliferator-activated receptor gamma (PPARg) signaling pathway - cell viability counter screen (AID 743194); settings: PPARg-bla HEK293H viability, CellTiter-Glo luminescence, 17 h, co-treated with 50 nM rosiglitazone; series mostly up to 62.6 µM; also: nearly all actives have a fitted effect of over 55% in size
Outline: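 Viability was measured as CellTiter-Glo luminescence in GeneBLAzer PPARg UAS-bla HEK293H cells. These cells had been exposed 17 h at 37 C to compounds together with rosiglitazone at 50 nM final, with the beta-lactamase readout taken in the same wells.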

[10] = biological target: Aryl hydrocarbon receptor (Homo sapiens) (UniProt P35869); assay: qHTS assay to identify small molecule that activate the aryl hydrocarbon receptor (AhR) signaling pathway (AID 743085); settings: HepG2 AhR-luc (HG2L7.5c1), luciferase, 24 h; series mostly up to 70.3 µM;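 also: HG2L7.5c1 human HepG2 liver cells with stably integrated DRE-driven firefly reporter; nearly all actives have a fitted effect of over 15% in size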
Outline: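 Stably transfected human liver carcinoma cells (HG2L7.5c1; 20 DRE-firefly luciferase) were incubated 5 h, dosed, and kept 24 h at 37C. Agonism was scored from increased luciferase luminescence.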

Sequence of Peroxisome proliferator-activated receptor gamma (Homo sapiens) (P37231 whole entry, looked up): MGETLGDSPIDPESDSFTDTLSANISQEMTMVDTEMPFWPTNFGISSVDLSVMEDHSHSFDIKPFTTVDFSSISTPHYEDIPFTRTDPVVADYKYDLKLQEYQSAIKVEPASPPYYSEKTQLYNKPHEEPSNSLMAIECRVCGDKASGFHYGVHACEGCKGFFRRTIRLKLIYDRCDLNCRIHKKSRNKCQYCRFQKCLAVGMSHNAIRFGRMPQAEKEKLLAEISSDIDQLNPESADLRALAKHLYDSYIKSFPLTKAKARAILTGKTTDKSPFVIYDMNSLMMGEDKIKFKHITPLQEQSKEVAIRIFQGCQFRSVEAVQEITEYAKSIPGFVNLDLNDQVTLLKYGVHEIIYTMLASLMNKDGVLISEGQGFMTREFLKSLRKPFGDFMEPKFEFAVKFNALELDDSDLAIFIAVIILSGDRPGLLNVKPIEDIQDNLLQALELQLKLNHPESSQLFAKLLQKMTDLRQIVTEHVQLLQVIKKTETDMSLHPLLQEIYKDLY
Sequence of Aryl hydrocarbon receptor (Homo sapiens) (P35869 whole entry, looked up): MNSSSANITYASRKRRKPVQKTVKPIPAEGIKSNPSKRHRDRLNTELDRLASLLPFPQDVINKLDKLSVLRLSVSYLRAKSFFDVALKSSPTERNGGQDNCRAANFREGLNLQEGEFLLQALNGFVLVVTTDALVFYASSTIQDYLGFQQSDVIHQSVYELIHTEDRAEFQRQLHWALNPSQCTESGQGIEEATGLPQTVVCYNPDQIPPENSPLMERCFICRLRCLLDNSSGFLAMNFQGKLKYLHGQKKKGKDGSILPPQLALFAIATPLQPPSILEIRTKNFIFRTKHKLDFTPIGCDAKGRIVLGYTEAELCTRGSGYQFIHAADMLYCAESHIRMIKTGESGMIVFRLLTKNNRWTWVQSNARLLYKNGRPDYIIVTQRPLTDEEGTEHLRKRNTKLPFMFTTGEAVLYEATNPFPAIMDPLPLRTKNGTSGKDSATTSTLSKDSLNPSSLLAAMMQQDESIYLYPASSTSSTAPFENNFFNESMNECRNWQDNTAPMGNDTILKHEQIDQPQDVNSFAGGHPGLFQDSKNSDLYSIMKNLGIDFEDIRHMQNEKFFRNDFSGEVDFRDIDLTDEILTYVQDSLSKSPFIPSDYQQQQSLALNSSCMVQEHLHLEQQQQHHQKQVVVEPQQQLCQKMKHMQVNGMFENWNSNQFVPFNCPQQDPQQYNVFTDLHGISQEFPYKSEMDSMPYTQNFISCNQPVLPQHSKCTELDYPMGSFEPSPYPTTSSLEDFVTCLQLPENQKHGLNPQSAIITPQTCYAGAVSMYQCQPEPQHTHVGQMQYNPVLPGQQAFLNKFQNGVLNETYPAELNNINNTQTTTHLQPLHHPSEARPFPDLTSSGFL

SMILES | Potency [1] | Potency [2] | Potency [3] | Potency [4] | Potency [5] | Potency [6] | Potency [7] | Potency [8] | Potency [9] | Potency [10]
CCCC1C(CC)=CC(CC)=CN1c1ccccc1 (centres undefined) | inactive | inactive | inactive | inactive | 54.5 µM (active) | inactive | inactive | inactive |  | 
CC(C)CCCC(=O)O | inactive | inactive | inactive | inactive |  | inactive | inactive | inactive | inactive | 
CCCOCCOCCO | inactive | inactive | inactive | inactive | inactive | inactive | inactive | inactive |  | 
CC(C)(C)CC(C)(C)c1ccc(OCCO)cc1 | 33.5 µM (active) and 30.5 µM (active) |  | inactive | inactive |  | inactive | inactive |  | inactive | inactive
CCC(Cc1ccccc1)(C(=O)c1ccc(N2CCOCC2)cc1)N(C)C (centres undefined) | inactive |  | inactive |  |  | inactive | inactive |  | inactive | inactive
CC1=NN(c2ccc(C(=O)O)cc2)C(=O)C1 | inactive | inactive | inactive | inactive | inactive | inactive | inactive | inactive | inactive | 
Cc1c(C(=O)NN2CCCCC2)nn(-c2ccc(Cl)cc2Cl)c1-c1ccc(Cl)cc1 | inactive | inactive |  |  |  | 23.7 µM (active) |  |  |  | inactive
CC(CCc1ccc2c(c1)OCO2)NN (centres undefined) | inactive | inactive | inactive | inactive |  | inactive | inactive | inactive | inactive | 
CCCOc1ccc(S(=O)(=O)N2CCN(CC)CC2)cc1-c1nc2c(CC)n(Cc3ccccn3)nc2c(=O)[nH]1 | inactive |  |  |  |  | inactive | inactive | inactive | inactive | inactive
CN1CCN(CCCN2c3ccccc3Sc3ccc(S(=O)(=O)N(C)C)cc32)CC1 | inactive | inactive |  |  |  | 26.6 µM (active) |  | inactive |  | inactive
CO[C@H]1C=CO[C@@]2(C)Oc3c(C)c(O)c4c(O)c(c5c(c4c3C2=O)=NC2(CCN(CC(C)C)CC2)N=5)NC(=O)/C(C)=C\C=C/[C@H](C)[C@H](O)[C@@H](C)[C@@H](O)[C@@H](C)[C@H](OC(C)=O)[C@@H]1C | 30 µM (active) | 15 µM (active) |  |  |  |  | inactive |  |  | inactive
COc1ccccc1N=Nc1c(S(=O)(=O)O)cc2cc(S(=O)(=O)O)cc(NC(C)=O)c2c1O | 20.4 µM (active) | 22.9 µM (active) | inactive | inactive | inactive | inactive | inactive |  |  | 
C=CC(=C)CCCC(C)(C)OC(C)=O | inactive | inactive | inactive | inactive | inactive | inactive | inactive |  | inactive | 
COc1ccc(CCC(=O)c2c(O)cc(O[C@@H]3O[C@H](CO)[C@@H](O)[C@H](O)[C@H]3O[C@@H]3O[C@@H](C)[C@H](O)[C@@H](O)[C@H]3O)cc2O)cc1O | inactive | inactive | inactive | inactive | inactive | inactive | inactive | inactive |  | 
COCC(O)CO (centres undefined) | inactive | inactive | inactive | inactive | inactive | inactive | inactive | inactive | inactive | 
COCc1c(C(C)C)nc(C(C)C)c(/C=C/[C@@H](O)C[C@@H](O)CC(=O)O)c1-c1ccc(F)cc1 | inactive | inactive |  |  |  | inactive | inactive | inactive |  | inactive
CCc1cccc(N(C)C(N)=Nc2cccc3ccccc23)c1 | inactive |  |  |  |  | inactive | inactive | inactive | inactive | inactive
Cc1cc(S(=O)(=O)O)ccc1N=Nc1c(O)ccc2ccccc12 | 27.3 µM (active) | 24.3 µM (active) | inactive | inactive | inactive | inactive | inactive | inactive | inactive | 
CC1(C)C(=O)N(Br)C(=O)N1Cl | inactive |  |  | inactive |  | inactive | inactive | inactive | inactive | inactive
O=C(O)c1cccnc1C(=O)O | inactive | inactive | inactive | inactive | inactive | inactive | inactive | inactive |  | 
CC(=N\O)/C(C)=N/O | inactive |  | inactive | inactive |  | inactive | inactive | inactive |  | inactive
Fc1c(F)c(F)c(Br)c(F)c1F | inactive | inactive | inactive | inactive |  | inactive | inactive | inactive | inactive | 
CCC(=O)OC/C=C/c1ccccc1 | inactive | inactive | inactive | inactive |  | inactive | inactive | inactive | inactive | 
O=C(O)Cc1ccc(-c2ccccc2)cc1 | inactive | inactive |  |  |  | inactive | inactive | inactive |  | inactive
CC1(C)C2=CCCC(C)(C)[C@]23CC[C@H]1C3 | inactive | inactive | inactive | inactive |  | inactive | inactive | inactive | inactive | 
CCCCCC=CCC=CCCCCCCCC(=O)OCC | inactive | inactive | inactive | 29.8 µM (active) |  | inactive |  |  | inactive | 

SMILES | Potency [1] | Potency [2] | Potency [3] | Potency [4] | Potency [5] | Potency [6] | Potency [7] | Potency [8] | Potency [9] | Potency [10]
CC(COc1ccc(C(C)(C)C)cc1)OS(=O)OCCCl (centres undefined) | inactive | inactive | inactive | inactive | inactive | inactive | inactive | inactive | inactive | 
CCCCN(CCCC)CCCOC(=O)c1ccc(N)cc1 | inactive | inactive | inactive | inactive | inactive | inactive | inactive |  | inactive | 
CCCCCCCCCCCC[N+](C)(C)CCCS(=O)(=O)[O-] | inactive | inactive | inactive | inactive | inactive | inactive | inactive | inactive | inactive | 
Fc1ccccc1[C@@H](F)COC1CCC(Nc2ncnc3[nH]ncc23)CC1 (some centres undefined) | inactive | 30.6 µM (active) |  |  |  | inactive | inactive | inactive |  | inactive
NC(=O)N(O)[C@@H]1C=C[C@H](Oc2cccc(Oc3ccc(F)cc3)c2)C1 | inactive |  | inactive |  | 17.2 µM (active) | inactive | inactive |  | inactive | inactive
CCCCCCCCCCOS(=O)(=O)O | inactive | inactive |  |  |  | inactive | inactive |  |  | inactive
COC(OC)(C(=O)c1ccccc1)c1ccccc1 | inactive | inactive | inactive | inactive | inactive | inactive | inactive |  |  | 
CCCCC(=O)O[C@]1(C(=O)CO)[C@@H](C)C[C@H]2[C@@H]3CCC4=CC(=O)C=C[C@]4(C)[C@@]3(F)[C@@H](O)C[C@@]21C | inactive | inactive | inactive | inactive |  | inactive | inactive |  | inactive | 
NC(=O)N(O)[C@@H]1COc2cc(OCc3ccccc3)ccc21 | inactive |  | inactive | inactive | inactive | inactive | inactive | inactive |  | inactive
CC(C)(C)C(=O)O | inactive | inactive | inactive | inactive |  | inactive | inactive | inactive | inactive | 
O=S1OCCO1 | inactive | inactive | inactive | inactive | inactive | inactive | inactive |  |  | 
Oc1cc(O)c(Cl)cc1Cl | inactive | inactive | inactive | inactive |  | inactive | inactive | 50.2 µM (active) | inactive | 
CN1C(=O)CC(C)(c2ccccc2)C1=O (centres undefined) | inactive | inactive | inactive | inactive | inactive | inactive | inactive |  | inactive | 
O=C(c1ccc(O)cc1)c1ccc(Cl)cc1 | inactive | inactive | inactive |  |  | inactive | inactive | inactive |  | 
CCCCCCOC(=O)C(C)C | inactive | inactive | inactive |  | inactive | inactive | inactive |  | inactive | 
CC(=O)CC(c1ccc([N+](=O)[O-])cc1)c1c(O)c2ccccc2oc1=O (centres undefined) | inactive | inactive |  | inactive | inactive | inactive | inactive | inactive | inactive | 
O=C(OCCOCCO)c1ccccc1Nc1cccc(C(F)(F)F)c1 | inactive |  | inactive |  |  | inactive | inactive | inactive | inactive | 
CCOC(=O)[C@@H](C)Oc1ccc(Oc2nc3ccc(Cl)cc3o2)cc1 | inactive | inactive | inactive |  |  | inactive | inactive | inactive | inactive | 
CN(C(=O)C(Cl)Cl)c1ccc(OC(=O)c2ccco2)cc1 | inactive | inactive | inactive |  |  | inactive | inactive | inactive |  | 
CCCC(=O)O[C@]1(C(=O)COC(=O)CC)CC[C@H]2[C@@H]3CCC4=CC(=O)CC[C@]4(C)[C@H]3[C@@H](O)C[C@@]21C | inactive | inactive | inactive |  | inactive | inactive | inactive | inactive | inactive | 
COc1cc2c(N3CCN(C(=O)Nc4ccc(OC(C)C)cc4)CC3)ncnc2cc1OCCCN1CCCCC1 | inactive | 23.7 µM (active) | inactive | inactive |  | inactive | inactive | inactive |  | 
C[C@@H]1C[C@H]2[C@@H]3CCC4=CC(=O)C=C[C@]4(C)[C@@]3(F)[C@@H](O)C[C@]2(C)[C@H]1C(=O)CO | inactive | inactive | inactive |  |  | inactive | inactive | inactive |  | 
O=C(Nc1ccccc1)Nc1ccccc1 | inactive | inactive | inactive |  | inactive | inactive | inactive |  |  | 
CNC(=S)NC | inactive | inactive |  | inactive |  | inactive | inactive | inactive | inactive | 
CC(C)C(=O)O |  | inactive | inactive | inactive | inactive | inactive | inactive | inactive | inactive | inactive
